Screens deposited in PubChem by Broad Institute.
PRC2 inh = EZH2/PRC2 methyltransferase inhibitors, primary screen, biochemical, DELFIA time-resolved fluorescence, single point. hit rate 0.35% among 57,000. inhibition, % at 12.5 µM. PRC2 H3K27 methylation, DELFIA TRF, 1 h. Histone-lysine N-methyltransferase EZH2 (Homo sapiens), Q15910;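 active means mean inhibition of replicates at least 50% and every single replicate also reaching 50%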;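 further: dimethyl H3K27 on biotinylated H3 21-44 peptide detected by antibody; plate controls were median neutral control wells for no effect and median positive control wells for full effect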
Target sequence (Q15910 whole entry, looked up): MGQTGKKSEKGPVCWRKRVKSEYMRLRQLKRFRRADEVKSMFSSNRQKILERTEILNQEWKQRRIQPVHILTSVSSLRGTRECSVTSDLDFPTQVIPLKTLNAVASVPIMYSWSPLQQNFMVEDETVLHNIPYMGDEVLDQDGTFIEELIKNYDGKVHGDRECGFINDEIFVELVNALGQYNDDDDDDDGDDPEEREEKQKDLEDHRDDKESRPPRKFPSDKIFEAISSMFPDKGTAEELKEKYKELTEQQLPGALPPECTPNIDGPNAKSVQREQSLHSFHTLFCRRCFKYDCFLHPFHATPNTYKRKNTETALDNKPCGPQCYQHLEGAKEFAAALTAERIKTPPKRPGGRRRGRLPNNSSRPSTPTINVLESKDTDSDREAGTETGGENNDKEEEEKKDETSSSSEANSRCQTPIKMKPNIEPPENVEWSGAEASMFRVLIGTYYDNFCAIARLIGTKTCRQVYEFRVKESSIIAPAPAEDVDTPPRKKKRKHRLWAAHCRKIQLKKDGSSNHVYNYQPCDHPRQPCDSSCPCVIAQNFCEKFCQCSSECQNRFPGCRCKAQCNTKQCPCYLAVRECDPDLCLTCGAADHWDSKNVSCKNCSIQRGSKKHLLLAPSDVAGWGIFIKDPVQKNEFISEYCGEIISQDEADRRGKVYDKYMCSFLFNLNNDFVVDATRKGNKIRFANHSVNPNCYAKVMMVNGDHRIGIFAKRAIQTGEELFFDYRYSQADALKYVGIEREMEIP
Numbers without * were called inactive. This excerpt belongs to a sample that is enriched for hits.

SMILES | PRC2 inh
Cc1ccc(C2=NC3(CCN(C(=O)OC(C)(C)C)CC3)NC2=S)cc1 | 3.6
COc1ccc2cc(CCC(C)=O)ccc2c1 | 19.6
COc1cc(OC)c(NC(=O)CSc2nnc(C)s2)cc1Cl | -22.0
NC(=O)CCCc1c[nH]c2ccccc12 | -9.2
COC(=O)c1c(-c2ccc(F)cc2)csc1NC(=O)CSc1ncnc2sc3c(c12)CCC3 | 6.3
CCOc1ccccc1-c1nc(SCC(=O)Nc2sc3c(c2C#N)CCCC3)n[nH]1 | -27.4
c1ccc(-c2nnc(SCc3nc4ccccc4s3)n2-c2ccccc2)cc1 | 9.6
Cc1ccc(S(=O)(=O)N[C@H](C(=O)NCCn2cc(C(=O)NO)nn2)C(C)C)cc1 | 4.9
O=C(CCCCC(=O)N/N=C/c1cc2c(cc1Br)OCO2)NO | 10.5
N#C[C@@H](O[C@@H]1O[C@H](CO)[C@@H](O)[C@H](O)[C@H]1O[C@@H]1O[C@H](CO)[C@@H](O)[C@H](O)[C@H]1O)c1ccccc1 | -11.0
O=C(Cn1cnc2sc(-c3ccccc3)cc2c1=O)Nc1ccc(F)c(Cl)c1 | -4.0
CO[C@H](CN(C)S(=O)(=O)c1ccc(C)cc1)[C@H](C)CN(Cc1ccccc1Cl)[C@@H](C)CO | 42.0
O=C(OCC1OC(Oc2ccc(O)cc2COC(=O)C2(O)C(O)CCC(=O)C2O)C(O)C(O)C1O)c1ccccc1 (centres undefined) | 22.1
O=c1cc(-c2ccc(O)cc2)oc2cc(O[C@@H]3O[C@H](CO)[C@@H](O)[C@H](O)[C@H]3O[C@@H]3OC[C@](O)(CO)[C@H]3O)cc(O)c12 | -10.9
COc1cc(O)c2c(=O)c(OC3OC(CO[C@@H]4O[C@@H](C)[C@H](O)[C@@H](O[C@@H]5O[C@@H](C)[C@H](O)[C@@H](O)[C@H]5O)[C@H]4O)C(O)C(O)C3O)c(-c3ccc(O)cc3)oc2c1 (some centres undefined) | 8.0
CCOC(=O)c1c(NC(=O)C2CC(Cl)=CCC2C(=O)O)sc2c1CC(C)CC2 (centres undefined) | 25.1
COc1ccc(O)c(/C=N/NC(=O)CCCCCC(=O)Nc2ccccc2O)c1 | -15.2
CN(C)CCCOc1ccc(/C=N/NC(=O)CCCCCCC(=O)Nc2ccccc2O)cc1 | -13.6
CC(=O)c1ccc(NC(=O)CSc2nc(C)cc(C)c2C#N)cc1 | 6.2
N#Cc1c(C(F)(F)F)cc(-c2cccs2)nc1SCC(O)COc1ccc(Cl)cc1 (centres undefined) | 15.3
COc1cc(C2Oc3c(O)ccc([C@@H]4Oc5cc(O)cc(O)c5C(=O)[C@H]4O)c3C2CO)ccc1O (some centres undefined) | 16.7
O=c1c(O)c(-c2cc(O)c(O)c(O)c2)oc2cc(O)cc(O)c12 | 93.1*
CCOC(=O)c1c(-c2ccccc2)csc1NC(=O)c1cccc(OC(C)=O)c1 | -4.8
Cc1cc(C)nc(SCc2noc(-c3ccc(Cl)cc3)n2)n1 | 18.4
COc1ccc([Si](C)(C)[C@@H]2[C@@H](CC(=O)N3Cc4ccccc4C[C@H]3CO)O[C@]3(C(=O)N(C)c4c(Br)cc(C)cc43)[C@H]2C)cc1 | 17.8
SMILES | PRC2 inh
O=c1c(OC2OCC(O)C(O)C2O)c(-c2ccc(O)c(O)c2)oc2cc(O)cc(O)c12 (centres undefined) | 99.3*
CCc1cccc(C)c1NC(=O)CN(C)S(=O)(=O)c1ccc(Br)cc1 | 3.7
CC(=O)Nc1ccc(NC(=O)CN(C)S(=O)(=O)c2ccc(Cl)cc2)cc1 | -3.5
O=C(COc1ccc(Br)cc1)Nc1cccc2ncccc12 | 5.8
O=C(CCN1C(=O)C2C3C=CC(C3)C2C1=O)Oc1cccc2cccnc12 (centres undefined) | -4.0
O=c1c(-c2ccc(O)cc2)coc2cc(O)cc(O)c12 | 13.1
O=C(OCc1cccc([N+](=O)[O-])c1)c1ccc(NC(=O)c2ccco2)cc1 | -5.2
CCOC(=O)c1c(-c2ccc(Cl)cc2)csc1NC(=O)C1CCCCC1C(=O)O (centres undefined) | 57.7*
CC(C)CC(=O)O[C@@H]1OC=C(CO[C@@H]2O[C@H](CO)[C@@H](O)[C@H](O)[C@H]2O)[C@H]2C[C@H](O)[C@@](C)(O)[C@@H]12 | 9.7
O=c1c(O[C@@H]2OC[C@H](O)[C@H](O)[C@H]2O)c(-c2ccc(O)c(O)c2)oc2cc(O)cc(O)c12 | 68.7*
Cc1[nH]c2ccc(CN3C(=O)c4ccccc4C3=O)cc2c1C | 8.9
C=C(C(=O)O[C@@H]1O[C@H](CO)[C@@H](O)[C@H](O)[C@H]1O)[C@@H]1CC[C@@]2(C)C[C@H](O)C[C@@](C)(O)C2C1 (some centres undefined) | 64.1*
Cc1ccc(OCC(=O)Nc2ccc(Cl)c(-c3nc4ccccc4s3)c2)cc1 | 3.9
COc1cc(O[C@@H]2O[C@H](CO)[C@@H](O)[C@H](O)[C@H]2O)c2c(=O)cc(-c3ccccc3)oc2c1OC | -9.4
O=C(N/N=C/c1ccc(B(O)O)cc1)c1ccccc1O | -10.3
Cc1cc(=O)oc2cc(NC(=S)NCc3cccnc3)ccc12 | -9.3
Cc1cc(C(F)(F)F)nn1CCCNC(=O)c1cc(-c2cccnc2)nc2ccc(Cl)cc12 | -2.7
O=C(OCc1ccccc1O[C@@H]1O[C@H](CO)[C@@H](O)[C@H](O)[C@H]1O)c1c(O)cccc1O[C@@H]1O[C@H](CO)[C@@H](O)[C@H](O)[C@H]1O | 2.0
CS(=O)(=O)N(CC(=O)Nc1ccc(Cl)c(Cl)c1)c1ccc(Br)cc1 | 54.6*
CSc1ccccc1NC(=O)C(C)n1nc(C)c([N+](=O)[O-])c1C (centres undefined) | 2.0
CCOC(=O)c1c(NC(=O)c2ccc(-c3ccccc3[N+](=O)[O-])o2)sc2c1CCCC2 | 4.4
O=C(CSc1nc2ccccc2[nH]1)Nc1ccc(Cl)c(Br)c1 | 54.3*
O=C(N/N=C/c1ccc(C(F)(F)F)cc1)c1ccccn1 | 11.4
O=C(NO)c1ccc(C(=O)N/N=C/c2c(O)cc(O)cc2O)cc1 | 40.2
COC(=O)CCCCCCC(=O)N/N=C/c1ccc(OC)cc1OC | 7.9
SMILES | PRC2 inh
Clc1ccc2nc(SCc3csc(Nc4ccccc4)n3)oc2c1 | 42.2
Cc1c(CCC(=O)O)c(=O)oc2cc(OCC(=O)O)ccc12 | -21.6
COc1cc2c(c(OC)c1OC)CCc1cc(O)c(O)cc1-2 | 31.1
COc1ccc(OCC(=O)Nc2sc3c(c2C#N)CCC3)cc1 | 13.5
COc1ccc(NC(=O)CSc2nc3ccccc3[nH]2)cc1Cl | -22.7
Clc1ccc(SCc2csc(-c3ccsc3)n2)cc1 | 62.9*
COC(=O)CNC(=O)c1cn(-c2ccccc2)nc1-c1cc2ccccc2oc1=O | 3.6
Cc1cc(Cl)ccc1OC(C)C(=O)Nc1ccc(C(=O)Nc2ccccc2C(=O)O)cc1 (centres undefined) | 60.1*
CCCC[C@@H](O)c1cc(OC)cc(=O)o1 | 10.3
COc1ccc([N+](=O)[O-])cc1NC(=O)COc1ccc(C(C)(C)C)cc1Br | -18.4
Cc1ccccc1-c1nc(SCC(=O)Nc2sc3c(c2C#N)CCCC3)n[nH]1 | 55.4*
NNC(=O)c1ccccc1O | -43.5
CCCc1c(OCCCOc2ccc(OCC(=O)O)cc2)ccc(CC=O)c1O | 54.7*
CO[C@@H](CN(C)S(=O)(=O)c1ccc(C)cc1)[C@@H](C)CN(Cc1ccccc1Cl)[C@H](C)CO | 51.1*
CC(C)c1ccc(OCC(=O)Nc2ccc(O)cc2C(=O)O)cc1 | -7.6
